This passage reports Potency and outcome results from PubChem BioAssay (NCATS).

Assay [1] in a line: qHTS for differential inhibitors of proliferation of Plasmodium falciparum line Dd2 (AID 1882). Also: nearly all actives have a fitted effect of over 65% in size. Also: potency is read from the fitted curve at half-maximal effect. The conditions noted are these: Potency: Plasmodium falciparum Dd2 proliferation inhibition. The gist of the method: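 SYBR Green I DNA fluorescence read-out, ex 485/em 535 nm. Signals were normalized to 0.29 uM artemisinin and DMSO wells, then corrected using vehicle-only plates flanking each stack. Parasite growth ran 72 h in erythrocytes before lysis.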
(In general: In qHTS, concentration-response curves come from the screen itself.)

Assay [2] can be described thus: qHTS for differential inhibitors of proliferation of Plasmodium falciparum line HB3 (AID 1886).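 Also: parasites grown with compound for 72 h before SYBR Green readout.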 Also: potency is read from the fitted curve at half-maximal effect. The conditions noted are these: Potency: Plasmodium falciparum HB3 proliferation inhibition.
Assay [3] deals with ATP-dependent DNA helicase Q1 (Homo sapiens) (UniProt P46063). Nature of the assay: qHTS Validation Assay for Inhibitors of RecQ-Like Dna Helicase 1 (RECQ1) (AID 2353). The essentials: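 50 nM RECQ1T1 preincubated 15 min with compound in Tris pH 8.0 buffer with MgCl2, DTT, Tween-20 and 2.5 ug/ml poly(dI-dC); started with 200 nM TAMRA/BHQ-2 forked duplex and 2 mM ATP. Unwinding read as fluorescence (525/598 nm), two reads 2 h apart.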
ATP-dependent DNA helicase Q1 (Homo sapiens), sequence (P46063 whole entry, looked up): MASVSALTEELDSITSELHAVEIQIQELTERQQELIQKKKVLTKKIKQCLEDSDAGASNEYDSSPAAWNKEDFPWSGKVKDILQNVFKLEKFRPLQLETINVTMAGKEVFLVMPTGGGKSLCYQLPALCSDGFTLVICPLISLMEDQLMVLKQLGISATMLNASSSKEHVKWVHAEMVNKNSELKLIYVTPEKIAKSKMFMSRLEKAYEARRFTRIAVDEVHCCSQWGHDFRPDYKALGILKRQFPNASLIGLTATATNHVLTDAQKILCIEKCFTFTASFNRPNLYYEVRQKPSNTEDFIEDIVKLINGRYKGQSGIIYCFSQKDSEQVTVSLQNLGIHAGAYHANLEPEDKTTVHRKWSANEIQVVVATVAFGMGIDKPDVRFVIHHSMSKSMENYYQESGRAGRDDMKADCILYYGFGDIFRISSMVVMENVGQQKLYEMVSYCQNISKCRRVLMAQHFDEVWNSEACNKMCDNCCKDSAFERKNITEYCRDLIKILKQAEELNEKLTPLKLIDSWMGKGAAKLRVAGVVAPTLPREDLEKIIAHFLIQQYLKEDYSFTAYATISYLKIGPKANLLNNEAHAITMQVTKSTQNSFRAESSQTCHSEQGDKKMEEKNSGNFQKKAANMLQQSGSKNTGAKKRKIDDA

A short description of assay [4]: Cytometric Cell-Based qHTS for Inhibitors of the mTORC1 Signaling Pathway in MEF (Tsc2-/-, p53-/-) Cells (AID 2660).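 Also: percent of cells above a phospho-rpS6 to PI ratio cutoff in each well.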 The essentials: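 Cells are plated, treated with compound for 24 hrs at 37 degree Celsius, then fixed, blocked and immunostained for phospho-rpS6 Ser235/236. Propidium iodide counterstain follows. Per-well % positive cells is derived from the PI-normalized phospho-S6 signal.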

Assay [5] in a line: High Content Imaging Cell-Based qHTS for Inhibitors of the mTORC1 Signaling Pathway in MEF (Tsc2-/-, p53-/-) Cells (AID 2666). The conditions noted are these: at 38.3 µM (top of the series). The essentials: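 Phospho-rpS6 (Ser235/236) immunofluorescence, normalized and scored as % positive cells using rapamycin and DMSO controls, was read in empty-vector Tsc2-/-, p53-/- MEFs after 24 h compound exposure at 37 C; propidium iodide counted cells.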

Assay [6] can be described thus: High Content Imaging Cell-Based qHTS for Inhibitors of the mTORC1 Signaling Pathway in MEF Cells (AID 2667). Also: potency is read from the fitted curve at half-maximal effect. The essentials: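 WT MEFs (Tsc2-/-, p53-/- re-expressing Tsc2), in DMEM + 10% FBS, were treated with compound for 24 h at 37 C. Cells were then fixed and stained for phospho-rpS6 Ser235/236 with propidium iodide as cell count. Values are % positive cells, with thresholds set against rapamycin-treated cells.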

Assay [7] in a line: Cytometry Cell-Based qHTS for Inhibitors of the mTORC1 Signaling Pathway in MEF cells (AID 2668). Also: potency is read from the fitted curve at half-maximal effect. The gist of the method:
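In MEFs grown in DMEM + 10% FBS, a 24 hrs compound exposure preceded imaging of phospho-rpS6 Ser235/236 by laser-scanning cytometry.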

A short description of assay [8]: Validation screen for small molecules that induce DNA re-replication in MCF 10A normal breast cells (AID 463097). Also: nearly all actives have a fitted effect of over 60% in size. The gist of the method: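 Following 48 hr compound incubation (37 C, 5% CO2), MCF 10A cells receive Hoechst for 40 min at 37 C. Nuclei are then scanned (excitation 405 nm, emission 500-530 nm) for total fluorescence intensity.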
Assay [9] concerns the target Ubiquitin carboxyl-terminal hydrolase 2 (Homo sapiens) (UniProt O75604). Briefly: qHTS Validation Assay for Inhibitors of Ubiquitin-specific Protease USP2a Using CHOP2 as the Reporter (AID 463106). The gist of the method:
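USP2 core (10 nM final) was preincubated with compound 30 min at RT in pH 8.0 Tris/CaCl2/beta-ME/CHAPS buffer. Ub-CHOP2 and reporter substrate (25 nM final each) were then added, with fluorescence (Ex 485/Em 531) read after 60 min. Data were normalized to NEM full inhibition and fitted to concentration-response curves.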

In assay [10] the target is DNA polymerase III PolC-type (Bacillus subtilis (strain 168)) (UniProt P13267). Briefly: qHTS Validation Assay for the Inhibitors of DNA Replication in Gram-Positive Bacteria (AID 485295).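 Also: reconstituted holoenzyme with PolC plus beta clamp SSB and primase; PicoGreen fluorescence of double-stranded DNA made on primed circular M13 template.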 The gist of the method:
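Inhibition of DNA synthesis by the reconstituted PolC holoenzyme, monitored through PicoGreen staining of dsDNA formed from ssM13Gori, dNTPs and NTPs, with compound preincubation and room-temperature reaction.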

In assay [11] the target is Tumor susceptibility gene 101 protein (Homo sapiens) (UniProt Q99816). Briefly: qHTS Validation Assay for Iinhibitors of HIV-1 Budding by Blocking the Interaction of PTAP/TSG101 (AID 485342; calls by dose curve). The gist of the method: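 Compound wells held the Tsg101 binding domain (10 uM) and a FITC-conjugated PTAP peptide (50 nM) in buffer at pH 7.5 containing 0.15 M NaCl and 0.01% Tween 20; polarization was recorded after 20 min, r.t.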
Tumor susceptibility gene 101 protein (Homo sapiens), sequence (Q99816 whole entry, looked up, the tested form may be a part): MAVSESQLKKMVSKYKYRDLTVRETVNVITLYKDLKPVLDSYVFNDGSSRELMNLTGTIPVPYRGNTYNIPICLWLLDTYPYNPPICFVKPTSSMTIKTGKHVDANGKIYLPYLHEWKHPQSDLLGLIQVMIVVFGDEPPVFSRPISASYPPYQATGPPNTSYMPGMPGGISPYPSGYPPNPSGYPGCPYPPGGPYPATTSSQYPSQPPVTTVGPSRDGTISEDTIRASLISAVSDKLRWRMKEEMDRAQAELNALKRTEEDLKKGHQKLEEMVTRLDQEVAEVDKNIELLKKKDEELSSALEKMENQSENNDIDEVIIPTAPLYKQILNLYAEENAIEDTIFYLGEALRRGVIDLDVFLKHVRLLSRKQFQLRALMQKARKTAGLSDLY

The target of assay [12] is Beta-2 adrenergic receptor (Homo sapiens) (UniProt P07550). Briefly: qHTS validation assay of beta-arrestin-biased ligands of beta2-adrenergic receptor (AID 485366). The gist of the method: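 Values derive from curve-fitted %Activity of a luminescent beta-arrestin recruitment reporter; compounds tested up to 46 microM on Tango cells for 18 hr at 37 degrees C, 5% CO2.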
Beta-2 adrenergic receptor (Homo sapiens), sequence (P07550 whole entry, looked up): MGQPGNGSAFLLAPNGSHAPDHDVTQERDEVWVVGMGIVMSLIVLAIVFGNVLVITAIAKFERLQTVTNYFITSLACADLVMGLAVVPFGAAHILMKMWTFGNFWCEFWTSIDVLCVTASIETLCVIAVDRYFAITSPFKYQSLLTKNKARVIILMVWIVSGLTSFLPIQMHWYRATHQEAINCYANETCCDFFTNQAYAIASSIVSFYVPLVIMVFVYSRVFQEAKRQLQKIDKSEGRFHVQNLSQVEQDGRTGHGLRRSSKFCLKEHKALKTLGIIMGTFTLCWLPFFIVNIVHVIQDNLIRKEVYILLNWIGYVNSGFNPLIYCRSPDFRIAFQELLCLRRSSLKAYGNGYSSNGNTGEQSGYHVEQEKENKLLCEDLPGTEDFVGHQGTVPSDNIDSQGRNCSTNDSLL

Assay [13] deals with ATP-dependent 6-phosphofructokinase (Trypanosoma brucei brucei) (UniProt O15648). Briefly: qHTS Validation Assay to Find Inhibitors of T. brucei phosphofructokinase (AID 485368). The essentials: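 Enzyme reaction in triethanolamine buffer pH 8.0 with 5 mM MgCl2, 0.01% Tween20 and 0.1% BSA; PFK 1.25 nM, F6P 0.5 mM, ATP 0.1 mM, 45 min RT. ADP quantified by ADP-Glo.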
ATP-dependent 6-phosphofructokinase (Trypanosoma brucei brucei), sequence (O15648 whole entry, looked up): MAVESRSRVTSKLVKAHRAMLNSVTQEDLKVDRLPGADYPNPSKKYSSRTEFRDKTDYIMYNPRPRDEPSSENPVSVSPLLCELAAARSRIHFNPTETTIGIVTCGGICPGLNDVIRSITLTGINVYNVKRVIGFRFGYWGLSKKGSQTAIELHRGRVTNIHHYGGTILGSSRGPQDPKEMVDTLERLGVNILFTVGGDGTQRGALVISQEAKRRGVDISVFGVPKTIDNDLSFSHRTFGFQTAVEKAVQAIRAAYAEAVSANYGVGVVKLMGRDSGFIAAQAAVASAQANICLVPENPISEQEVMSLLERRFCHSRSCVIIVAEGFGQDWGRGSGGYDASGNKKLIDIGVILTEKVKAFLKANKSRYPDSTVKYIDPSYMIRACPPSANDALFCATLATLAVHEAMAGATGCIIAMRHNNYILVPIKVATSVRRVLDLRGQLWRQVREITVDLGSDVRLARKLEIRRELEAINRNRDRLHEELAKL
A short description of assay [14]: Quantitative high throughput screen for delayed death inhibitors of the malarial parasite plastid, 96 hour incubation (AID 488745). Also: nearly all actives have a fitted effect of over 70% in size. Also: potency is read from the fitted curve at half-maximal effect. The essentials: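 P. falciparum carrying an integrated firefly luciferase reporter, grown in erythrocytes (2% hematocrit, 0.1% parasitemia final) in RPMI 1640/0.5% Albumax, was exposed to compound for 96 h (two generations) at 37 C, 5% CO2. Luminescence decrease indicated growth inhibition.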

Assay [15] can be described thus: Quantitative high throughput screen for delayed death inhibitors of the malarial parasite plastid, 48 hour incubation (AID 488752). Also: nearly all actives have a fitted effect of over 65% in size. Also: potency is read from the fitted curve at half-maximal effect. The essentials:
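Erythrocytes infected with P. falciparum carrying an integrated firefly luciferase reporter (2% hematocrit, 0.1% parasitemia final) were exposed to compounds in RPMI 1640/0.5% Albumax for 48 h at 37 C, 5% CO2. Growth inhibition was scored as reduced luminescence.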

A short description of assay [16]: qHTS for differential inhibitors of proliferation of Plasmodium falciparum line D10 (AID 1877).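 Also: parasites grown with compound for 72 h before DNA staining.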 Also: potency is read from the fitted curve at half-maximal effect.
The target of assay [17] is RecQ-like DNA helicase BLM (Homo sapiens) (UniProt P54132). Nature of the assay: qHTS Validation Assay for Inhibitors of Bloom's syndrome helicase (BLM) (AID 2364). The gist of the method: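 50 nM BLM preincubated 15 min at room temperature with compound in pH 8.0 Tris buffer containing 2.5 ug/ml poly(dI-dC); started with 200 nM TAMRA/BHQ-2 forked duplex and 2 mM ATP (final). Unwinding read as TAMRA fluorescence increase, two reads 2 h apart.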

The nature of assay [18]: qHTS Validation Assay to Find Inhibitors of Chronic Active B-Cell Receptor Signaling (AID 485345; active = well fitted curve in the direction sought with a large enough effect in the main read-out, with a control signal flat, not every such curve was filed as active). The gist of the method: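 TMD8 ABC-DLBCL cells stably carrying doxycycline-inducible IkappaBalpha–green luciferase fusion plus unfused red luciferase; compounds 46 uM to 3 nM, 4 h at 37C with doxycycline. Corrected green/red luminescence ratio normalized to 10 uM MG-132 and basal cell wells; curves fitted.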

Assay [19] can be described thus: qHTS Assay for Identification of Small Molecule Inducers of Hypoxia Response (AID 2120; active = well fitted curve in the direction sought with a large enough effect in the signal ratio, with a control signal flat, not every such curve was filed as active; the % refers to the signal ratio). The essentials: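 HRE-beta-lactamase reporter in CellSensor HRE-bla ME-180 cells, 2500 cells/well in Opti-MEM with 0.5% dialyzed FBS; compounds tested as titration series, 17 h at 37 degrees C. CCF4 substrate 2.5 h at room temperature; AC50 from 460/530 nm ratio.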
Assay [20] can be described thus: qHTS for differential inhibitors of proliferation of Plasmodium falciparum line W2 (AID 1883).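 Also: parasites grown with compound for 72 h before lysis and staining.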 Also: potency is read from the fitted curve at half-maximal effect. The conditions noted are these: Potency: Plasmodium falciparum W2 proliferation inhibition.

Results filed as inconclusive are left out. Calls of active or inactive are those of the source. Unless noted, calls follow the shape of the dose curve; as a rule, active = well fitted curve in the direction sought with a large enough effect; inconclusive = small, poorly fitted or top-dose-only effect, or another doubt; inactive = no such curve, though single readings can be large; an effect the other way counts as inactive or inconclusive.

DNA polymerase III PolC-type (Bacillus subtilis (strain 168)), sequence (P13267 whole entry, looked up): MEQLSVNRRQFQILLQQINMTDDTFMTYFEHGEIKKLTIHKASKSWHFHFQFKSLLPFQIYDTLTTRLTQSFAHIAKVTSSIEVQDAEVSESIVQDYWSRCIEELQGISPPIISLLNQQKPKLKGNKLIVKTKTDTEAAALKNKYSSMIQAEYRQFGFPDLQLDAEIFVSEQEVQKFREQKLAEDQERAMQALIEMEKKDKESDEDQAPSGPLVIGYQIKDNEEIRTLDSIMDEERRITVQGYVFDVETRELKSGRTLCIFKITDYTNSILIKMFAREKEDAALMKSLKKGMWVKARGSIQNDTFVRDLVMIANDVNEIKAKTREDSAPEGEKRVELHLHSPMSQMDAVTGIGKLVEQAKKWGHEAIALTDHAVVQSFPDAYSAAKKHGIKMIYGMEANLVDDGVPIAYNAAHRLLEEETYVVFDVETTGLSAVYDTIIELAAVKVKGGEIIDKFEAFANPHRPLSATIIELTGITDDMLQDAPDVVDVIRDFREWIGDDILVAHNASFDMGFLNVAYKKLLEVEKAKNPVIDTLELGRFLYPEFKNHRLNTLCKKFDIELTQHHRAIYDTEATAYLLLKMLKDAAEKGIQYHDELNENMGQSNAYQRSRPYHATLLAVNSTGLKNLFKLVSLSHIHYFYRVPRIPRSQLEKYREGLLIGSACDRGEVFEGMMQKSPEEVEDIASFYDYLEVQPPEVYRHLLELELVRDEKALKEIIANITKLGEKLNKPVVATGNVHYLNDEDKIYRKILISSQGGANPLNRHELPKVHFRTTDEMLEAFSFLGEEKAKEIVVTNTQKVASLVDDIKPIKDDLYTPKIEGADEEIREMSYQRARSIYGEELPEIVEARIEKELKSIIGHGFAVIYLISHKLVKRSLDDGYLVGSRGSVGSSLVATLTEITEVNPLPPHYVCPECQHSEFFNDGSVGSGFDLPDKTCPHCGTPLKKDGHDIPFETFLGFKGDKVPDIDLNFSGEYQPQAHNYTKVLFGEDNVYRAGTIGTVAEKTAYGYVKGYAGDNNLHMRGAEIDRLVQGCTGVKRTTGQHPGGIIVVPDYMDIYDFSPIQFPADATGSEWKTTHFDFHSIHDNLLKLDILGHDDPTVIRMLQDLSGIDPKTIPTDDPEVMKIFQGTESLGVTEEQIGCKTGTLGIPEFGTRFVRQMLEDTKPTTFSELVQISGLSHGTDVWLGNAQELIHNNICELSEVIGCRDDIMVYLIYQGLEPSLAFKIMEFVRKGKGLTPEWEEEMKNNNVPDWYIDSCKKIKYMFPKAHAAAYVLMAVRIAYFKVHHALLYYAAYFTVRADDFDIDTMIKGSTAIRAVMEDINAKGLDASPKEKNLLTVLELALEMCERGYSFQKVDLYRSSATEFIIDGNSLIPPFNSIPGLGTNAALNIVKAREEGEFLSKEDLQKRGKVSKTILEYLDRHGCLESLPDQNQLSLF
Ubiquitin carboxyl-terminal hydrolase 2 (Homo sapiens), sequence (O75604 whole entry, looked up): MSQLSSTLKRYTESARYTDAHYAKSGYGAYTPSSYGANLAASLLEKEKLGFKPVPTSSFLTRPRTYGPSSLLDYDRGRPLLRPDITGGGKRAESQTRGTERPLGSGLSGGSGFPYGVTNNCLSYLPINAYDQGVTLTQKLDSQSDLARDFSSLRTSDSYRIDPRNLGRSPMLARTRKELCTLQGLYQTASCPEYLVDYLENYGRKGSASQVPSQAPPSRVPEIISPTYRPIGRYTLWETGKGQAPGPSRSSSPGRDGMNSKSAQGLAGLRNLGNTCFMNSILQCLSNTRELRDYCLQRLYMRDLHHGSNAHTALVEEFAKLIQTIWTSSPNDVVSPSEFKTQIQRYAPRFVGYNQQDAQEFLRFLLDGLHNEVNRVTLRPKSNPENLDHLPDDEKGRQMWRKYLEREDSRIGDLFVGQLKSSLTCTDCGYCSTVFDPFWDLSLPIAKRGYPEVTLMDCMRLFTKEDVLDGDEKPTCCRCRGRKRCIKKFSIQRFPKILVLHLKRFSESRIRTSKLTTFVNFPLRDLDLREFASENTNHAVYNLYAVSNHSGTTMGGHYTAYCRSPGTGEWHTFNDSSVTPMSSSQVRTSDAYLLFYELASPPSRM

Take `C[C@]12CC[C@@H]3c4ccc(O)cc4CC[C@H]3[C@@H]1CC[C@@H]2O`: the Potency result in [1], in assay [2], in [6], in assay [7], in assay [10] and in assay [13] was “inactive” in each case. In addition, the Potency result in [14] and in assay [15] was “inactive” throughout. Further, the call in assay [3], in assay [4], in assay [5], in assay [8], in assay [9] and in assay [11] was inactive. Also, in assay [12], the molecule was called inactive.
As for `CC(C)COC(=O)OCN1C(=O)CN(CCN2CC(=O)N(COC(=O)OCC(C)C)C(=O)C2)CC1=O`, the Potency result in assay [16], in assay [1], in assay [2], in [6], in assay [7] and in [10] was “inactive” throughout. For the same molecule, the Potency entry in [14] and in assay [15] was “inactive” each time. The outcome in assay [3], in [17], in [4], in assay [5], in assay [8] and in assay [9] was inactive. In addition, the result in assay [11], in assay [18] and in assay [12] was inactive.
Regarding `CCCCCCc1ccc(O)cc1O`, the call in assay [19] was inactive.
On to `O=C1CCC(c2ccc(-n3ccnc3)cc2)=NN1`, for which the Potency result in assay [16], in assay [1], in [20], in [2], in assay [6] and in assay [7] was “inactive” in each case. The Potency result in assay [10], in assay [13], in [14] and in assay [15] was “inactive” each time. Besides, the call in assay [3], in assay [17], in [4], in assay [5], in [8] and in assay [9] was inactive. For the same molecule, the outcome in assay [11], in [18] and in assay [12] was inactive.
`COC(=O)[C@H]1[C@H]2C[C@H]3c4[nH]c5ccccc5c4CCN3C[C@H]2CC[C@@H]1O`: the Potency entry in assay [16], in [1], in assay [2], in [6], in assay [7] and in assay [10] was “inactive” in each case. Also, the Potency entry in assay [13] and in assay [15] was “inactive” in each case. In addition, the molecule was called inactive in assay [3], in [4], in assay [5], in assay [8], in assay [9] and in assay [11]. Further, the result in [18] and in assay [12] was inactive.
With `CC(C)C[C@H]1C(=O)N2CCC[C@H]2[C@]2(O)O[C@](NC(=O)[C@@H]3C=C4c5cccc6[nH]c(Br)c(c56)C[C@H]4N(C)C3)(C(C)C)C(=O)N12`, the molecule was called inactive in assay [4], in [5], in assay [9], in assay [11], in [18] and in [12]. Also, the Potency entry in [6] and in [10] was “inactive” each time.
In the case of `COc1cc(NS(C)(=O)=O)ccc1Nc1c2ccccc2nc2ccccc12`, the Potency is 1410 nM (active) in [16]; 2510 nM (active) in assay [1]; 1000 nM (active) in assay [20]; 1410 nM (active) in assay [2]; 3690 nM (active) in assay [6]; 521 nM (active) in assay [7]. Moreover, the values for the Potency in [14] and in [15] were 1170 nM (active) and 1850 nM (active), respectively. For the same molecule, the result in [5], in [9], in [11] and in assay [12] was inactive. Besides, the Potency entry in assay [13] was “inactive”.
For the molecule `CCCC1O[C@@H]2C[C@H]3[C@@H]4CCC5=CC(=O)C=C[C@]5(C)[C@H]4[C@@H](O)C[C@]3(C)[C@]2(C(=O)CO)O1` (some centres not stated), the molecule was classed as inactive in [4], in [5], in [9], in assay [11] and in assay [12]. Moreover, the Potency entry in assay [6], in assay [7] and in assay [10] was “inactive” each time.
